KB-3-1 cytotox = kills parental KB-3-1 adenocarcinoma cells; KB-3-1 viability, CellTiter-Glo ATP luminescence, 72 h; Potency, µM (doses to about 46.1 µM), usual class: cytotoxic; actives 1.4% (n = 400,000); further: on the % scale 0 is the no-effect control and ±100 the full control effect; nearly all actives have a fitted effect of over 60% in size
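Parental KB-3-1 adenocarcinoma cells in phenol-red-free DMEM with 10% FBS were pin-treated with compounds at several concentrations, incubated 72 h at 37 °C, and viability read by CellTiter-Glo luminescence; concentration-effect curves were fitted after normalization.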
KB-V1 MDR tox = kills drug-selected multidrug resistant KB-V1 cells; KB-V1 MDR cells viability, CellTiter-Glo, 72 h; Potency, µM (series often up to 46.1 µM), hits mostly cytotoxic; actives 3.4% (n = 400,000); AID 1347076; further: on the % scale 0 is the no-effect control and ±100 the full control effect; nearly all actives have a fitted effect of over 60% in size
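Compound-treated KB-V1 multidrug-resistant cells, 72 h, 37 degrees C; viability by CellTiter-Glo. Fitted qHTS curves give the values.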
MCF10A rerep = induces DNA re-replication in MCF 10a normal breast cells; actives 2.9% (n = 350,000); AID 624296; MCF 10A DNA re-replication, Hoechst nuclear intensity, 48 h; Potency, µM (top dose mostly 46.1 µM), for the others: top-dose activity, positive = re-replication, actives largely listed as activators; further: % of control where 0% means no effect; nearly all actives have a fitted effect of over 50% in size
SW480 rerep = induces DNA re-replication in SW480 colon adenocarcinoma cells; SW480 DNA re-replication, Hoechst DNA content imaging, 48 h; Potency, µM (doses to about 46.1 µM), inactives show at the highest dose re-replication activation, usual class: activators; actives 1.8% (n = 340,000); AID 624297; further: % of control where 0% means no effect; nearly all actives have a fitted effect of over 55% in size
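Compounds, transferred as 23 nL by pin tool, were incubated with cells for 48 hr; DNA content per nucleus was then quantified by Hoechst staining and fluorescence plate imaging.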
HT1080NT lethal = kills 2HG-producing HT-1080-NT fibrosarcoma cells; HT-1080-NT fibrosarcoma viability, CellTiter-Glo ATP luminescence, 48 h; Potency, µM (top dose mostly 46.1 µM), for inactives: at the highest dose activity, negative = less viability, most hits filed as cytotoxic; actives 1.6% (n = 360,000); AID 686970;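 further: NT is the 2HG producing partner of a matched IDH1 knockdown line; 0% = DMSO-treated cells and -100% = media-only wells without cells; nearly all actives have a fitted effect of over 55% in size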
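HT-1080-NT; 750 cells/well; 5% FBS RPMI; 48 h compound, 37 degrees C; CellTiter-Glo luminescence; curve fitting and curve-class assignment.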
HT1080 IDH1KD tx = toxicity to HT-1080 IDH1 knockdown cells (counter line); Potency, µM (series often up to 46.1 µM), for inactives: at the highest dose activity, negative = toxicity, hits mostly cytotoxic; actives 2% (n = 360,000); AID 686971; HT-1080 IDH1 knockdown viability, ATP luminescence, 48 h;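 further: 0% = DMSO wells and -100% = cell-free medium wells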
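Using the IDH1-knockdown HT-1080 line run in the same batch and compound series as the NT line, viability after 48 h at 37 °C was determined by CellTiter-Glo luminescence and expressed as % activity.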
* hit, by the source's call; i = inactive; ? = inconclusive; · = no result shown. The list is not random: actives were taken first. Their share in the collection is about 8%. The call rests on the fitted dose curve; in most records, active means well fitted curve in the direction sought with a large enough effect; inconclusive means small, poorly fitted or top-dose-only effect, or another doubt; inactive means no such curve, though single readings can be large; an effect the other way counts as inactive or inconclusive. Potency means the concentration at half of the fitted maximal effect.

SMILES	KB-3-1 cytotox	KB-V1 MDR tox	MCF10A rerep	SW480 rerep	HT1080NT lethal	HT1080 IDH1KD tx
CC(Oc1ccc(Cl)cc1)C(=O)NCCN1C(=O)S/C(=C\c2cccnc2)C1=O (stereo not drawn)	i	?	6.1%	1.0%	2.1%	-1.7%
COCCn1c(COc2ccc(OC)cc2)nc2ccccc21	i	8.2µM*	-0.6%	-1.8%	-5.3%	-6.0%
O=C(CN1c2ccccc2Sc2ccccc21)NNC(=O)Nc1cccc(Cl)c1	?	i	23.1µM*	?	18.4µM*	11.6µM*
COc1ccc(CC(=O)NCCS(=O)(=O)N2CCN(c3ccc(F)cc3)CC2)cc1OC	i	i	-2.0%	-3.1%	1.3%	0.7%
Cc1ccc(-c2nc3nc(C)cc(N4CCN(c5cc(Cl)ccc5C)CC4)n3n2)cc1	i	i	·	·	·	·
CCC(=O)NC(c1ccc(C)cc1)c1cc([N+](=O)[O-])c2cccnc2c1O (stereo not drawn)	?	i	?	?	16.4µM*	13µM*
COc1ccc2c(c1)[nH]c1c(=O)n(CC3CCCO3)cnc12 (stereo not drawn)	i	20.6µM*	-5.5%	0.7%	5.7%	4.6%
CN(CCc1ccccc1)C(=O)c1ccc(NC(=O)Cc2ccc(NC(=O)C3CCCN(C(=O)C4CC4)C3)cc2)cc1 (stereo not drawn)	?	?	-16.5%	18.4µM*	-13.8%	-2.0%
CC(C)S(=O)(=O)c1csc(NC(=O)Nc2cccc([N+](=O)[O-])c2)c1Cl	23.1µM*	?	13.3%	-15.5%	-3.9%	16.4%
Cc1ccccc1S(=O)(=O)N1C[C@H]2CON(C)[C@H]2C[C@H]1c1cccc(-c2ccc(C#N)cc2)c1	i	i	-2.9%	4.11µM*	0.3%	-11.5%
Cc1c(C(=O)Oc2cccc3cccnc23)oc2ccccc12	i	i	?	?	23.1µM*	23.1µM*
Cc1ccc2c(c1)c1c3n2CCN(C(=O)CN2CCN(C)CC2)C3CCC1 (stereo not drawn)	?	20.6µM*	?	?	23.1µM*	?
COc1ccc(C2C(=O)N(C3CCCCC3)CC(=O)N2CCc2ccc(C)cc2)cc1OC (stereo not drawn)	i	i	·	·	·	·
COc1ccc(/C=C2\SC(=O)N(CCNC(=O)C3=COCCO3)C2=O)cc1	2.91µM*	2.59µM*	1.84µM*	10.3µM*	7.31µM*	7.31µM*
CC(Nc1ncnc2sccc12)c1ccccc1 (stereo not drawn)	?	i	7.4%	-3.1%	10.3µM*	-23.0%
COc1cccc(-c2nc(CS(=O)(=O)CC(=O)Nc3ccccc3C)c(C)o2)c1	i	i	0.9%	9.9%	-11.5%	-2.8%
CCOc1ccccc1N1CCN(C(=O)c2cccc(S(=O)(=O)N3CCOCC3)c2)CC1	?	23.1µM*	2.0%	-3.5%	-0.5%	-3.6%
O=C(COc1ccccc1-c1ccccc1)N/N=C/c1ccncc1	i	?	21.3%	-1.0%	-17.5%	-16.6%
COc1cccc(C2=CC(c3cc(OC)ccc3OC)n3nnnc3N2)c1 (stereo not drawn)	6.51µM*	16.4µM*	?	?	?	?
CN1CCN(c2ccc(-c3cc(NC=O)c4ncc(-c5ccc(F)cc5)n4c3)cc2)CC1	?	i	·	·	?	?
COc1ccc(S(=O)(=O)Cc2ccc(C(=O)NCc3ccco3)o2)cc1	i	i	-1.4%	2.3%	2.0%	4.1%
COc1ccc(NC(=O)Cc2c(C(=O)O)[nH]c3ccccc23)cc1OC	i	i	·	·	·	·
O=C(OC(c1ccccc1)c1nccc2ccccc12)c1cc([N+](=O)[O-])cc([N+](=O)[O-])c1 (stereo not drawn)	i	8.2µM*	?	?	-9.9%	-14.4%
CN(C)CCNC(=O)c1cccc(-c2cnc3c(NC=O)cc(-c4cc(F)c(F)c(F)c4)cn23)c1	i	i	·	·	?	18.4µM*
COc1ccc(OC)c(CCNC(=O)c2cnn(-c3ccccc3Cl)c2C2CCN(C(=O)OC(C)(C)C)CC2)c1	i	i	·	·	·	·
SMILES	KB-3-1 cytotox	KB-V1 MDR tox	MCF10A rerep	SW480 rerep	HT1080NT lethal	HT1080 IDH1KD tx
Cc1ccc(S(=O)(=O)c2nc(S(=O)(=O)c3ccc(C)cc3)c(NCCCOC(C)C)s2)cc1	i	?	·	·	·	·
CC(=O)Nc1ccc(NC(=O)C(Cc2ccccc2)NS(=O)(=O)c2ccc3c(c2)oc(=O)n3C)cc1 (stereo not drawn)	i	i	·	·	·	·
COP(=O)(OC)c1nc(-c2cccc3ccccc23)oc1NCc1ccccc1	?	11.6µM*	18.4µM*	13µM*	-14.4%	-0.3%
CCCCc1c(O)c2ccccc2[nH]c1=O	i	i	-0.1%	-16.0%	16.6%	25.8%
CCOc1ccccc1NC(=O)Cn1c(=O)n(Cc2ccco2)c(=O)c2ccc(C(=O)NC3CCCC3)cc21	i	i	·	·	·	·
S=C(Nc1ccc(Oc2ccc(NC(=S)NC3CCCCC3)cc2)cc1)NC1CCCCC1	?	16.4µM*	-5.2%	-3.0%	6.3%	-15.6%
Cc1ccc(/C=N/NC(=O)c2cc(-c3ccc(C)o3)[nH]n2)cc1	?	?	4.61µM*	?	?	20.6µM*
COC(=O)c1ccc(NC(=O)c2c(NCc3cccc(F)c3)sc3c2CCCC3)cc1	i	i	·	·	·	·
O=C(NCC(c1cccs1)N1CCOCC1)c1ccc(Cl)nc1 (stereo not drawn)	?	?	18.4µM*	?	?	?
C/C=C/c1ccc(OCCOc2cc(C=O)ccc2OC)c(OC)c1	i	14.6µM*	28.6%	2.8%	-22.3%	-12.6%
CCN(Cc1nc2cc(Cl)ccc2c(=O)[nH]1)C(=O)c1cc(C2CC2)nn1-c1ccccc1	i	i	16.4µM*	-2.4%	-2.1%	3.5%
COc1ccc(C2=CC(c3ccc(OC)c(OC)c3)n3nnnc3N2)c(OC)c1 (stereo not drawn)	i	i	17.7%	?	0.7%	-3.4%
Cc1ccc(/C=C/C(=O)c2ccccc(=O)c2O)cc1C	9.2µM*	20.6µM*	20.6µM*	?	18.4µM*	?
COc1ccc(Br)cc1C1C(C(=O)Nc2ccc(C)cc2C)=C(C)Nc2ncnn21 (stereo not drawn)	i	i	·	·	·	·

Compound activity: PubChem BioAssay, National Center for Advancing Translational Sciences (NCATS)
